Test results as given in PubChem BioAssay (Tox21).
Values joined by “and” are separate entries in the source; they are usually repeats but may differ in a detail not shown here. Identical values can stand only once. Records with an inconclusive call do not appear. A call without a number means that no potency is given here. Some structures have more than one record in an assay (separate samples or runs), and their calls can disagree. Active and inactive are the calls of the source. Unless noted, the call rests on the fitted dose curve; in most records, active means well fitted curve in the direction sought with a large enough effect in the repeat runs; inconclusive means weak or mixed curves; inactive means no such curve, though single readings can be large; an effect the other way counts as inactive or inconclusive.

Tests used:
[1] = molecular target: Acetylcholinesterase (Homo sapiens) (UniProt P22303); experiment: Acetylcholinesterase (AChE) small molecule antagonists: colormetric cell-based qHTS assay (AID 1347395; calls by dose curve; further: nearly all actives have a fitted effect of over 30% in size)
Acetylcholinesterase (Homo sapiens), sequence (P22303 whole entry, looked up): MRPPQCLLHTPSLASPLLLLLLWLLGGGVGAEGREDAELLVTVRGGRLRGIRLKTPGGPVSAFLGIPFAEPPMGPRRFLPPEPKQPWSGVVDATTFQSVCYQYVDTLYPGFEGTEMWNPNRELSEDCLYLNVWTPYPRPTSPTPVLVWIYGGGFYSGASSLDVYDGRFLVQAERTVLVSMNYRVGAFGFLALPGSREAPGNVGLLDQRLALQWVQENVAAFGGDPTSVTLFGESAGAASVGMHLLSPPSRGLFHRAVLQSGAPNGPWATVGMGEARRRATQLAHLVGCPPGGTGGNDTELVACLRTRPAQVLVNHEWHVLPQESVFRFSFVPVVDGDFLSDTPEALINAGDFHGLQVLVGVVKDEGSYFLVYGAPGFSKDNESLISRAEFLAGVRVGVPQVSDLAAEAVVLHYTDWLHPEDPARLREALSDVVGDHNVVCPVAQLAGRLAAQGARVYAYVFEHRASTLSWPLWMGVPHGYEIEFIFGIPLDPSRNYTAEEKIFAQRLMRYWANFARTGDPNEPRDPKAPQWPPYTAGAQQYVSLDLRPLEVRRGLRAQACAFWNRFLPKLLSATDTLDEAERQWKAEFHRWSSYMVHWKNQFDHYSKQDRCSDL
Procedure, shortened: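 AChE inhibition read colorimetrically via DTNB–thiocholine in SH-SY5Y cells. Compound 30 min, substrate 90 min, both 37 C.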

[2] = molecular target: Acetylcholinesterase (Homo sapiens) (UniProt P22303); experiment: Acetylcholinesterase (AChE) small molecule antagonists: enzyme-based qHTS assay (AID 1347397; calls by dose curve; further: nearly all actives have a fitted effect of over 55% in size); conditions: Potency: AChE enzyme activity inhibition
Procedure, shortened: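 In this quantitative HTS, compounds from the Tox21 10K collection were preincubated 30 min at ambient temperature with recombinant human AChE dispensed at 50 mU/mL. Hydrolysis of acetylthiocholine was then followed for 10 min by DTNB colour development.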

[3] = molecular target: Acetylcholinesterase (Homo sapiens) (UniProt P22303); experiment: Acetylcholinesterase (AChE) small molecule antagonists: fluorescence cell-based qHTS assay (AID 1347398; calls by dose curve; further: nearly all actives have a fitted effect of over 50% in size); conditions: Potency: AChE activity
Procedure, shortened: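 Cells (SH-SY5Y) attached overnight, were dosed with compound or DMSO vehicle for 30 min at 37 C, and then incubated 40 min at room temperature with acetylthiocholine and Thiolite Green; green fluorescence indexed AChE activity.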

[4] = molecular target: Acetylcholinesterase (Homo sapiens) (UniProt P22303); experiment: Acetylcholinesterase (AChE) small molecule antagonists: enzyme-based qHTS assay with human liver microsomes (AID 1347399; calls by dose curve; further: nearly all actives have a fitted effect of over 60% in size); conditions: Potency: qHTS inhibition
Procedure, shortened: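 Recombinant human AChE (50 mU/mL in the enzyme mix) and human liver microsomes (0.25 mg/mL final) were preincubated with compound and NADPH (0.25 mg/mL final) for 30 min at 37 C. Acetylthiocholine/DTNB was then added; thiocholine was read colorimetrically after 10 min at room temperature.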

[5] = molecular target: Cytochrome P450 2D6 (Homo sapiens) (UniProt P10635); experiment: Cytochrome P450 Family 2 Subfamily D Member 6 (CYP2D6) small molecule antagonists: luciferase reporter qHTS assay (AID 1671196); further: nearly all actives have a fitted effect of over 50% in size
Cytochrome P450 2D6 (Homo sapiens), sequence (P10635 whole entry, looked up): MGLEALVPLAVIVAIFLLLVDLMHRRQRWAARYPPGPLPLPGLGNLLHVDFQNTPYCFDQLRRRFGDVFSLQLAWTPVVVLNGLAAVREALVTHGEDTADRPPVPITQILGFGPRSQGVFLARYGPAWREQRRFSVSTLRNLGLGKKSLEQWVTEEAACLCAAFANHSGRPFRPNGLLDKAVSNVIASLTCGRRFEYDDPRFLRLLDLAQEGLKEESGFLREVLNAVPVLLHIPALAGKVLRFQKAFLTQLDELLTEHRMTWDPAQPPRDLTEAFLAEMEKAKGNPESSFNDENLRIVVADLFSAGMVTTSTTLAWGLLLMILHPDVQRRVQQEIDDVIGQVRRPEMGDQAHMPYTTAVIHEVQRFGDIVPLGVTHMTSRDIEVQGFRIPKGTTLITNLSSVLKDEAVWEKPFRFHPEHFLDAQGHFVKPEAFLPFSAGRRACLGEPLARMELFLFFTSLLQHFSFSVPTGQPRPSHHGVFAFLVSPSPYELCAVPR
Procedure, shortened: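 Enzyme and proluciferin substrate were first combined with test chemical for 10 min at room temperature. Adding NADPH regeneration solution started a 1 h reaction, stopped with luciferin detection reagent and read by luminescence 20 min later.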

[6] = molecular target: Cytochrome P450 2C19 (Homo sapiens) (UniProt P33261); experiment: Cytochrome P450 Family 2 Subfamily C Member 19 (CYP2C19) small molecule antagonists: luciferase reporter qHTS assay (AID 1671197); further: nearly all actives have a fitted effect of over 65% in size
Cytochrome P450 2C19 (Homo sapiens), sequence (P33261 whole entry, looked up): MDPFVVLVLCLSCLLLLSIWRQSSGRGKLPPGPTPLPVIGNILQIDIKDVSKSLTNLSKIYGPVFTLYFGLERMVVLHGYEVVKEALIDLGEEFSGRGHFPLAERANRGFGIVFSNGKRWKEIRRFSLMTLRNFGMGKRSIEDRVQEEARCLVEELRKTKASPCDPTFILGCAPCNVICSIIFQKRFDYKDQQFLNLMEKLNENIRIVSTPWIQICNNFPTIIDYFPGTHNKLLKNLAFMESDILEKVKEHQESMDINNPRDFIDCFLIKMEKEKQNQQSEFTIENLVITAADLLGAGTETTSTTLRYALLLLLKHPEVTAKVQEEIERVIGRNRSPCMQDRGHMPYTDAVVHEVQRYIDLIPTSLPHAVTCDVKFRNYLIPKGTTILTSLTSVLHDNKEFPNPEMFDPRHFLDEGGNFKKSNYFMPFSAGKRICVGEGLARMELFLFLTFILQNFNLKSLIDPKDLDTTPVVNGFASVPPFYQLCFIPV
Procedure, shortened: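 Quantitative high-throughput screen of the Tox21 library using CYP2C19 with proluciferin substrate. Reaction: NADPH regeneration, 37C, 1 h, after 10 min compound preincubation at room temperature. Readout: luminescence.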

[7] = molecular target: Cytochrome P450 2C9 (Homo sapiens) (UniProt P11712); experiment: Cytochrome P450 Family 2 Subfamily C Member 9 (CYP2C9) small molecule antagonists: luciferase reporter qHTS assay (AID 1671198); further: nearly all actives have a fitted effect of over 50% in size
Cytochrome P450 2C9 (Homo sapiens), sequence (P11712 whole entry, looked up): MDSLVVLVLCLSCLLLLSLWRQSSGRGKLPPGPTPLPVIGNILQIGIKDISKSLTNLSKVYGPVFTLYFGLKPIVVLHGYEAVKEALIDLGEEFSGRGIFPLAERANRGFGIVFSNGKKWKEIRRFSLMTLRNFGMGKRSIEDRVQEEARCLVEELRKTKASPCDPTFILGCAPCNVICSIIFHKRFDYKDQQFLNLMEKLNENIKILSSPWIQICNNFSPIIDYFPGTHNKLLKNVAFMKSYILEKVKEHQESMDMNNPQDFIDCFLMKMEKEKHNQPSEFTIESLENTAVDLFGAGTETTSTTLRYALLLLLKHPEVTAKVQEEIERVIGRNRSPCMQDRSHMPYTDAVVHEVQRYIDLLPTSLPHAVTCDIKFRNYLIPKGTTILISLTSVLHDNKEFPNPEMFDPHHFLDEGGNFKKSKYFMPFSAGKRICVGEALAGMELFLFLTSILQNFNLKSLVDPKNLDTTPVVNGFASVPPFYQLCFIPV
Procedure, shortened: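 P450-Glo proluciferin substrate with CYP2C9 enzyme; 10 min RT preincubation, then NADPH regeneration 1 h at 37C; luciferin detection reagent 20 min RT, luminescence in relative luminescence units.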

[8] = molecular target: Cytochrome P450 1A2 (Homo sapiens) (UniProt P05177); experiment: Cytochrome P450 Family 1 Subfamily A Member 2 (CYP1A2) small molecule antagonists: luciferase reporter qHTS assay (AID 1671199); further: nearly all actives have a fitted effect of over 50% in size
Cytochrome P450 1A2 (Homo sapiens), sequence (P05177 whole entry, looked up): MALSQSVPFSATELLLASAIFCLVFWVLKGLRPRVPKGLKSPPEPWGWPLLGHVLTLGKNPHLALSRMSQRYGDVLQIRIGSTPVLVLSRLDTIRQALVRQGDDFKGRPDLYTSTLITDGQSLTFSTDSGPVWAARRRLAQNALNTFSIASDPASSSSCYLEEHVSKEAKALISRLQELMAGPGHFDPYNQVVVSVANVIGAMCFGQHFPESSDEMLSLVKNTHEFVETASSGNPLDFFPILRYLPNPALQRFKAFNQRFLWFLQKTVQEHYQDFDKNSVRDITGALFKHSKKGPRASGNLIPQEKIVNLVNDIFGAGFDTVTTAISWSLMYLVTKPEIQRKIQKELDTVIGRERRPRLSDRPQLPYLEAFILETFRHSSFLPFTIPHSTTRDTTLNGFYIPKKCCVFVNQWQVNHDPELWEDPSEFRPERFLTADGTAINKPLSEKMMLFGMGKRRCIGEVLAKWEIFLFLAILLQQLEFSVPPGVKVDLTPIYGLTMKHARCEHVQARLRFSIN
Procedure, shortened: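 Compounds were incubated with CYP1A2 and a luminogenic proluciferin substrate for 10 min at room temperature before the reaction was started with NADPH regeneration solution. After 1 h, detection reagent was added and light output, proportional to CYP activity, was recorded.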

[9] = molecular target: Voltage-gated inwardly rectifying potassium channel KCNH2 (Homo sapiens) (UniProt Q12809); experiment: Human Ether-a-go-go-Related Gene (hERG) channel small molecule antagonists: fluorescence cell-based qHTS assay (AID 1671200); further: nearly all actives have a fitted effect of over 50% in size
Voltage-gated inwardly rectifying potassium channel KCNH2 (Homo sapiens), sequence (Q12809 whole entry, looked up): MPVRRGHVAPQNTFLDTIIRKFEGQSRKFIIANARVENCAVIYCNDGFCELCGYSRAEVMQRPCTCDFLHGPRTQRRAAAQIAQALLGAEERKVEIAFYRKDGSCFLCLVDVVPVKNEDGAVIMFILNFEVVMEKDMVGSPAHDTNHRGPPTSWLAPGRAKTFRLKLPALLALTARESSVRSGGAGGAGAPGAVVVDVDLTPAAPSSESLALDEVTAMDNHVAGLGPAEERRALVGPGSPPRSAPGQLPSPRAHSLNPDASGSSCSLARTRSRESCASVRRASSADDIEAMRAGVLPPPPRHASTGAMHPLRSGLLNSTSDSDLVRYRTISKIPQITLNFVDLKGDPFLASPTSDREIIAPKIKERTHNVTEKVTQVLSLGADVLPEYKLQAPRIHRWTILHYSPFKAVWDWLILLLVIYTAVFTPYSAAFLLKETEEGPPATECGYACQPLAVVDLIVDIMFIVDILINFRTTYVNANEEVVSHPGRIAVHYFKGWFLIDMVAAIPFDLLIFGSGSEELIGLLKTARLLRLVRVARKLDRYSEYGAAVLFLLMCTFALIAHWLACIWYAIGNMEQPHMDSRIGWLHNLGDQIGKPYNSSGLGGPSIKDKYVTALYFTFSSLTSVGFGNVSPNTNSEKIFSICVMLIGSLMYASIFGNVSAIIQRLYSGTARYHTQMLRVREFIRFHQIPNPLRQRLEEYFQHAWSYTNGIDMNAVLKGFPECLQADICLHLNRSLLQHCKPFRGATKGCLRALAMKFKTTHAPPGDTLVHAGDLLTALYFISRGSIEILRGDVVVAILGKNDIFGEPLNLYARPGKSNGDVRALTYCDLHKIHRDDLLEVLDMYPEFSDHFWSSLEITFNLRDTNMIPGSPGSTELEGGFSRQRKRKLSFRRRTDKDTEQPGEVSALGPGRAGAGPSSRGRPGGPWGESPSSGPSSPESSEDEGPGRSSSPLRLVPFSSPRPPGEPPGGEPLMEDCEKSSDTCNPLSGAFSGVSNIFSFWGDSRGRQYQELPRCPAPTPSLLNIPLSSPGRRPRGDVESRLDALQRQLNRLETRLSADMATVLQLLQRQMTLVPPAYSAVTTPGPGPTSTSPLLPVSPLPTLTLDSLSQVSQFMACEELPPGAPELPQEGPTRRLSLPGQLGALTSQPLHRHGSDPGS
Procedure, shortened: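 Kinetic two-minute fluorescence traces, sampled at 1 s, were collected following thallium stimulus of U2OS cells (1000 per well) that had been cultured overnight at 37 C and loaded with FluxOR II.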

[10] = molecular target: Cytochrome P450 3A4 (Homo sapiens) (UniProt P08684); experiment: Cytochrome P450 Family 3 Subfamily A Member 4 (CYP3A4) small molecule antagonists: luciferase reporter qHTS assay (AID 1671201); further: nearly all actives have a fitted effect of over 50% in size
Cytochrome P450 3A4 (Homo sapiens), sequence (P08684 whole entry, looked up): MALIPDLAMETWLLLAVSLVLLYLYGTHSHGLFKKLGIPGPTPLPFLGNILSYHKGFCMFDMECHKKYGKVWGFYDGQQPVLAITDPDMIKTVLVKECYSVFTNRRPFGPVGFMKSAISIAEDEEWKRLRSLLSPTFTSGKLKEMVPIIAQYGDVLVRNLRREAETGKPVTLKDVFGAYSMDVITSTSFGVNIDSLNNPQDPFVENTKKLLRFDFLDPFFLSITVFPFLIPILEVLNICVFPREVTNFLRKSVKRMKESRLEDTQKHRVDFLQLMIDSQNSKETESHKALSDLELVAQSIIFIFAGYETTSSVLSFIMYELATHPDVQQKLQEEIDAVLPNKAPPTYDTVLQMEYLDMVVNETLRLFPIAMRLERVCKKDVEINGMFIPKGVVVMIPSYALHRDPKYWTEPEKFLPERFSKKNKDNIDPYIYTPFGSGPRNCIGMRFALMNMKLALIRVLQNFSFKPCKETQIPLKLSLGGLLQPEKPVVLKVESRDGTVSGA
Procedure, shortened: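 Proluciferin-to-luciferin conversion by CYP3A4, NADPH-regenerated, 1 h RT; luminescence read as RLU. Ketoconazole as control.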
Potency means the concentration at half of the fitted maximal effect.

SMILES | Potency [1] | Potency [2] | Potency [3] | Potency [4] | Potency [5] | Potency [6] | Potency [7] | Potency [8] | Potency [9] | Potency [10]
N#CCCCl | inactive | inactive | inactive | inactive | inactive | 77.7 µM (active) and inactive | inactive | inactive | inactive | 
O=[N+]([O-])c1cccc2ccccc12 | inactive | inactive | inactive | inactive | inactive | inactive | inactive | 3.17 µM (active) and 3.99 µM (active) | inactive | 
COP(=O)(OC)OC | inactive | inactive | inactive | inactive | inactive | 9.01 µM (active) and inactive | 32 µM (active) and inactive | 35.9 µM (active) and inactive | inactive | 16 µM (active) and inactive
CC(C)C(=O)OCC(C)(C)C(OC(=O)C(C)C)C(C)C (stereo unspecified) | inactive | inactive | inactive | inactive | 32 µM (active) and inactive | inactive | inactive | inactive | inactive | 
Nc1cccnc1 | inactive | inactive | inactive | inactive | inactive | 71 µM (active) | inactive | inactive | inactive | inactive
c1cc(OCC2CO2)ccc1Cc1ccc(OCC2CO2)cc1 (stereo unspecified) | inactive | inactive | inactive | inactive | 16 µM (active) and 28.3 µM (active) | 8 µM (active) and 7.96 µM (active) | 35.7 µM (active) and 28.3 µM (active) | 71 µM (active) | inactive | 
CCc1cccc(CC)c1N(COC)C(=O)CCl | inactive | inactive | inactive | inactive | inactive | 9.71 µM (active) and 71 µM (active) | 30.7 µM (active) and 39.9 µM (active) | inactive | inactive | 
c1nc[nH]n1 | inactive | inactive | inactive | inactive | inactive | inactive | inactive | 62 µM (active) and 71 µM (active) | inactive | 
O=C(NC(=O)c1c(F)cccc1F)Nc1ccc(Cl)cc1 | inactive | inactive | inactive | inactive | inactive | inactive | inactive | 35.6 µM (active) | inactive | inactive
CC(C)N(C(=O)SCC(Cl)=C(Cl)Cl)C(C)C | inactive | inactive | inactive | inactive | inactive | 35.1 µM (active) and 5.03 µM (active) | inactive and 31.7 µM (active) | inactive | 27.5 µM (active) | inactive
Cc1cc(C)cc(C)c1 | inactive | inactive | inactive | inactive | inactive | inactive | inactive | inactive | inactive | 
c1ccc(-c2cccc(-c3ccccc3)c2)cc1 | inactive | inactive | inactive | inactive | inactive | 20.2 µM (active) and 8.94 µM (active) | 28.6 µM (active) and 31.7 µM (active) | 5.7 µM (active) and 5.64 µM (active) | inactive | inactive
C1=Cc2cccc3cccc1c23 | inactive | inactive | inactive | inactive | inactive |  | inactive | 31.2 µM (active) and 25.2 µM (active) | inactive | 
CCCCC(CC)COC(=O)Cl (stereo unspecified) | inactive | inactive | inactive | inactive | inactive | inactive | inactive | inactive | inactive | 
O=P(Oc1ccccc1)(Oc1ccccc1)Oc1ccccc1 | 19.9 µM (active) and 20 µM (active) | 7.06 µM (active) and 11.2 µM (active) | 2.51 µM (active) and 3.56 µM (active) | 35.4 µM (active) and 71 µM (active) | inactive | 2.81 µM (active) and 5.64 µM (active) | 6.3 µM (active) and 6.33 µM (active) | 9.98 µM (active) and 11.2 µM (active) | 21.8 µM (active) and 38.9 µM (active) | inactive
O=[N+]([O-])c1ccc(O)c([N+](=O)[O-])c1 | inactive | inactive | inactive | inactive | inactive | inactive | 63.5 µM (active) and 39.9 µM (active) | inactive | inactive | 
Nc1ccc(Cl)c(Cl)c1 | inactive | inactive | inactive | inactive | inactive | inactive | 36.4 µM (active) and 35.6 µM (active) | 40.9 µM (active) and 35.6 µM (active) | inactive | 32.5 µM (active)

SMILES | Potency [1] | Potency [2] | Potency [3] | Potency [4] | Potency [5] | Potency [6] | Potency [7] | Potency [8] | Potency [9] | Potency [10]
C=C(C)[C@H]1Cc2c(ccc3c2O[C@@H]2COc4cc(OC)c(OC)cc4[C@@H]2C3=O)O1 | inactive | inactive | inactive | inactive | inactive and 38.9 µM (active) |  | 5.09 µM (active) and 6.33 µM (active) and 9.77 µM (active) | inactive | inactive | 
CC(C)(OOC(C)(C)c1ccccc1)c1ccccc1 | inactive | inactive | inactive | inactive | 35.1 µM (active) and inactive | 35.1 µM (active) and 6.33 µM (active) | 31.3 µM (active) and 31.7 µM (active) | inactive | inactive | inactive
CCCCCCCCC(=O)NCc1ccc(O)c(OC)c1 | inactive | inactive | inactive | inactive | 31.7 µM (active) and 17.4 µM (active) | 4.9 µM (active) | 2.52 µM (active) and 2.45 µM (active) | 31.7 µM (active) and 27.5 µM (active) | inactive | 
Cc1ccc(OP(=O)(Oc2ccc(C)cc2)Oc2ccc(C)cc2)cc1 | inactive | inactive | inactive | inactive | inactive | 3.99 µM (active) and 5.03 µM (active) | 7.09 µM (active) and 8.94 µM (active) | 7.09 µM (active) and 7.1 µM (active) |  | 7.09 µM (active) and 10 µM (active)
CC(C)c1ccc(CO)cc1 | inactive | inactive | inactive | inactive | inactive |  | 39.9 µM (active) |  | inactive | inactive
CCC(C)(c1ccc(O)cc1)c1ccc(O)cc1 | inactive | inactive | inactive | inactive | inactive | inactive | 28.2 µM (active) and 22.4 µM (active) | inactive | inactive | 
CCCCN(CC)c1c([N+](=O)[O-])cc(C(F)(F)F)cc1[N+](=O)[O-] | inactive | inactive | inactive | inactive | inactive | 72.1 µM (active) and 20 µM (active) | 31.7 µM (active) | 22.4 µM (active) |  | 
NNC(=S)NN | inactive | inactive | inactive | inactive | 65 µM (active) | 32.6 µM (active) and 39.9 µM (active) | 65 µM (active) | 41 µM (active) and 31.7 µM (active) | inactive | 
CCC(C)(C)c1ccc(O)cc1 | inactive | inactive | inactive | inactive | inactive | inactive | 71.8 µM (active) and 63.3 µM (active) | inactive | inactive | 
CCC(C)c1cc([N+](=O)[O-])cc([N+](=O)[O-])c1O (stereo unspecified) | inactive | inactive | inactive | inactive | inactive | inactive and 79.6 µM (active) | inactive | inactive and 63.3 µM (active) | inactive | inactive
Nn1cnnc1 | inactive | inactive | inactive | inactive | inactive | 19.3 µM (active) and 71 µM (active) | 34.4 µM (active) |  | inactive | inactive
CCCCCc1cc(O)cc(O)c1 | inactive | inactive | inactive | inactive | 10.1 µM (active) and 31.7 µM (active) | 3.57 µM (active) and 6.33 µM (active) | 11.3 µM (active) and 31.7 µM (active) | 17.9 µM (active) and 35.6 µM (active) | inactive | 
O=C(O)C(F)(F)C(F)(F)C(F)(F)C(F)(F)C(F)(F)C(F)(F)C(F)(F)F | inactive | inactive | inactive | inactive | inactive | 79.6 µM (active) and inactive | 1.78 µM (active) and 2.51 µM (active) | inactive | inactive | inactive
CC(O)CCO (stereo unspecified) | inactive | inactive | inactive | inactive | 32 µM (active) and inactive | inactive and 71 µM (active) | inactive | inactive | inactive | inactive
CCOCN(C(=O)CCl)c1c(C)cccc1CC | 33.6 µM (active) and inactive | inactive | inactive | inactive | inactive | 9.47 µM (active) and 15.9 µM (active) | 30 µM (active) and 39.9 µM (active) | 33.6 µM (active) and inactive | inactive | inactive
CCCCN(CCCC)N=O | inactive | 34.1 µM (active) and inactive | 12.1 µM (active) and inactive | inactive | inactive | 60.7 µM (active) and inactive | inactive | inactive | inactive | inactive
